Data from PubChem BioAssay (Tox21).
Inconclusive results are not listed. A call without a number means that no potency is given here. The source made the active and inactive calls. Calls follow the shape of the full dose curve.

Target: Beta-2 adrenergic receptor (Homo sapiens) (UniProt P07550)
Experiment: Adrenergic beta2 receptor (ADRB2) small molecule agonists, cell-based qHTS assay (AID 1963593)
Summary of the method: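 CHO cells stably over-expressing ADRB2 were plated overnight at 37C, then dosed with compounds plus a stimulation mix containing 100uM IBMX and 25uM Ro-20-1724 for 0.5hr at room temperature. cAMP was measured by HTRF competition, 1hr.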
Potency is read from the fitted curve at half-maximal effect.

Sequence of Beta-2 adrenergic receptor (Homo sapiens) (P07550 whole entry, looked up): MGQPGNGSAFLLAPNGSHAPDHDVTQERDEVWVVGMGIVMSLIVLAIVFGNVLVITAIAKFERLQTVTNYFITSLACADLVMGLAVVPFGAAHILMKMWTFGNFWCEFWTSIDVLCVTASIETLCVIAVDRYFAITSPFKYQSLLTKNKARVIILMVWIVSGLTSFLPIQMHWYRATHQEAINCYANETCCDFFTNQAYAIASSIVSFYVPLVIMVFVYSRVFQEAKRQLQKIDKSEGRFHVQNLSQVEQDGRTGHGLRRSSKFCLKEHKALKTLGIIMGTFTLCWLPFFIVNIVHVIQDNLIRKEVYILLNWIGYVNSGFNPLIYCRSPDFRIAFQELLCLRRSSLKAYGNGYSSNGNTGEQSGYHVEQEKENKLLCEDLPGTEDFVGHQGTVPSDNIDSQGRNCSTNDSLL

| SMILES | Potency |
| --- | --- |
| CCCCC(C#N)(Cn1cncn1)c1ccc(Cl)cc1 (configuration not stated) | inactive |
| CCCCN(CC)C(=O)SCCC | inactive |
| Cc1cc(Cl)ccc1OCC(=O)O | inactive |
| CNC(=O)Oc1ccccc1C1OCCO1 | inactive |
| CNC | inactive |
| COC[C@@H](NC(C)=O)C(=O)NCc1ccccc1 | inactive |
| O=NN(c1ccccc1)c1ccccc1 | inactive |
| Clc1cnc(Oc2ccc(Oc3ncc(Cl)cc3Cl)cc2)c(Cl)c1 | inactive |
| O=[N+]([O-])c1ccccc1 | inactive |
| C[C@]12CCC(=O)C(O)=C1CC[C@@H]1[C@@H]2CC[C@]2(C)C(=O)CC[C@@H]12 | inactive |
| CC(C)=CC1C(C(=O)OCN2C(=O)C3=C(CCCC3)C2=O)C1(C)C (configuration not stated) | inactive |
| C[C@H]1C(=O)O[C@@H]2CCN3CC=C(COC(=O)[C@](C)(O)[C@]1(C)O)[C@H]23 | inactive |
| ClCCBr | inactive |
| CC(C)=CC1C(C(=O)OCc2cccc(Oc3ccccc3)c2)C1(C)C (configuration not stated) | inactive |
| CC(Oc1ccc(Cl)cc1Cl)C(=O)O (configuration not stated) | inactive |
| CCC(C)c1ccc(O)cc1 (configuration not stated) | inactive |
| C1CN2CCC1CC2 | inactive |
| CN1C(=O)NC(=O)C(C)(C2=CCCCC2)C1=O (configuration not stated) | inactive |
| CCCOC(=O)c1cncn1C(C)c1ccccc1 (configuration not stated) | inactive |
| CC(C(=O)c1ccccc1)N(C)C (configuration not stated) | inactive |
| O=C([O-])c1ccccn1.O=C([O-])c1ccccn1.O=C([O-])c1ccccn1.[Cr+3] | inactive |
| Cc1ccc2cc(C)ccc2c1 | inactive |
| COc1ccccc1OC | inactive |

| SMILES | Potency |
| --- | --- |
| O=c1n(Cl)c(=O)n(Cl)c(=O)n1Cl | inactive |
| CN(C)CCO | inactive |
| COC(=O)C(Cl)C(=O)OC | inactive |
| COP(=O)(O)OC | inactive |
| CCOC(=O)C1(c2ccccc2)CCN(CCC(C#N)(c2ccccc2)c2ccccc2)CC1 | inactive |
| NC(=O)CCl | inactive |
| O=P(Cl)(Cl)Cl | inactive |
| CCCCOCCOC(C)=O | inactive |
| c1ccc(N=Nc2ccccc2)cc1 | inactive |
| CC(C)CON=O | inactive |
| c1ccoc1 | inactive |
| NCCc1ccc(O)cc1 | inactive |
| C=CCOC(Cn1ccnc1)c1ccc(Cl)cc1Cl (configuration not stated) | inactive |
| c1ccc2c(c1)oc1ccccc12 | inactive |
| OCCSSCCO | inactive |
| O=C(O)C(F)(F)C(F)(F)C(F)(F)C(F)(F)C(F)(F)C(F)(F)C(F)(F)C(F)(F)F | inactive |
| C=CCN(CC=C)C(=O)C(Cl)Cl | inactive |
| CC(=O)CC(c1ccc(Cl)cc1)c1c(O)c2ccccc2oc1=O (configuration not stated) | inactive |
| CC(C)Oc1cc(-n2nc(C(C)(C)C)oc2=O)c(Cl)cc1Cl | inactive |
| CC(C)c1cccc(C(C)C)c1O | inactive |
| CCCCOCC1CO1 (configuration not stated) | inactive |
| O=C(O)CCCc1ccc(N(CCCl)CCCl)cc1 | inactive |
| C=CCc1ccc2c(c1)OCO2 | inactive |

| SMILES | Potency |
| --- | --- |
| CCCCCCCCCCCCCCCC[n+]1ccccc1 | inactive |
| O=[N+]([O-])c1ccc(Cl)cc1 | inactive |
| CC(C)(C)OOC(=O)c1ccccc1 | inactive |
| CCOC(=O)C1OC1(C)c1ccccc1 (configuration not stated) | inactive |
| Cc1cc(Cl)ccc1OCCCC(=O)O | inactive |
| CCCCCON=O | inactive |
| CCCCCCCCCCCOC(=O)c1ccccc1C(=O)OCCCCCCCCCCC | inactive |
| C[N+](C)(C)C | inactive |
| CCSC(=O)N1CCCCCC1 | inactive |
| C=CC1CC=CCC1 (configuration not stated) | inactive |
| Nc1ccc(-c2ccc(N)c(Cl)c2)cc1Cl | inactive |
| ClC1=C(Cl)C2(Cl)C3C(Cl)C(Cl)CC3C1(Cl)C2(Cl)Cl (configuration not stated) | 54.5 µM (active) |
| O=[N+]([O-])c1ccc(Oc2ccc(Cl)cc2Cl)cc1 | inactive |
| CC(=O)[O][Hg][c]1ccccc1 | 4.73 µM (active) |
| C=CC(C)=O | inactive |
| CC(=O)C1CCOC1=O (configuration not stated) | inactive |
| C=CC(N)=O | inactive |
| Clc1ccc(C(Cl)(Cl)Cl)cc1 | inactive |
| COC(C)(C)C | inactive |
| CC1(C)C(=O)NC(=O)NC1=O | inactive |
| Oc1cc(Cl)ccc1Cl | inactive |
